A selection: hits, their analogues and other compounds. The true share with any hit is near 11%.
Tau ThT inhib = tau fibrillization inhibition (ThT binding). P10636. recombinant tau K18 P301L, heparin-induced fibrillization, ThT fluorescence. Potency, µM (titrated, usually from 57.4 µM), most hits filed as inhibitors. 270,000 tested, 2.1% active. AID 1460; further: nearly all actives have a fitted effect of over 55% in size
Target sequence (P10636 561-689 P618L limits assumed): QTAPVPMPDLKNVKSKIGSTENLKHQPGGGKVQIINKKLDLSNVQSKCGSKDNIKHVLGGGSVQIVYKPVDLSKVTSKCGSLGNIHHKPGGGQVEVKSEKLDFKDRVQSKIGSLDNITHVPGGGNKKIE
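Recombinant human tau K18 fragment […] carrying P301L, 15 uM unlabeled plus 0.24 uM Alexa 594-labeled, was fibrillized with 20 uM heparin in 100 mM sodium acetate pH 7 for 6 hr at 37 C; 30 uM ThT fluorescence read after 1 hr.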
G9a inh = inhibitors of human histone lysine methyltransferase G9a | G9a H3K9 monomethylation, AlphaScreen, 2 h | Potency, µM (titrated, usually from 102 µM), actives largely listed as inhibitors | 350,000 tested, 8.8% active; further: nearly all actives have a fitted effect of over 75% in size
Target sequence (Q96KQ7 913-1193 limits assumed): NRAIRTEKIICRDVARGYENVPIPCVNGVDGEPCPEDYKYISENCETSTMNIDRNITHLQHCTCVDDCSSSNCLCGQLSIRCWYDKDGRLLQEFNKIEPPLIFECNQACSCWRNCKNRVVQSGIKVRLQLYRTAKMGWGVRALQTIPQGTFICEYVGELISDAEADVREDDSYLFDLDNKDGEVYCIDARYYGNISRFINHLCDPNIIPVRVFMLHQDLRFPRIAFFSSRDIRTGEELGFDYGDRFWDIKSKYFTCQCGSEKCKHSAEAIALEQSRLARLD
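Methyltransferase reactions run at room temperature for 2 h (20 nM enzyme, 500 nM biotin-H3K9 peptide, 20 uM SAM) after a 15 min compound preincubation; product detected by AlphaScreen beads and anti-H3K9me1 antibody.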
Tau fluor counter = counter-screen for tau fibril formation inhibitors | AID 1463 | Potency, µM (doses to about 57.7 µM) | 280,000 tested, 0.93% active | tau K18 P301L Alexa594 fluorescence, heparin fibrillization; further: nearly all actives have a fitted effect of over 55% in size
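Human K18 P301L tau (15 uM unlabeled plus 0.24 uM Alexa 594-labeled, final) in 100 mM sodium acetate pH 7 was mixed with compound and 20 uM heparin and incubated 6 hr at 37 C.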
Sfp inh = Sfp phosphopantetheinyl transferase inhibition; AID 1490; Biochemical Sfp PPTase activity, qHTS; Potency, µM, actives largely listed as inhibitors; 310,000 tested, 3.5% active;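 further: the enzyme is Sfp with the accession as filed and its product quenches rhodamine fluorescence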
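Sfp 15 nM + cpd, 15 min RT; start w/ rhodamine-CoA 5 uM, BHQ-2-YbbR 12.5 uM (final); 50 mM Hepes pH 7.6, 10 mM MgCl2, 0.01% NP-40, 0.01% BSA; read 525/598 nm at 0 and 30 min.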
Tau fibril FP = tau fibrillization inhibition (FP); Potency, µM (doses to about 57.7 µM), hits mostly inhibitors; K18 P301L tau heparin fibrillization, Alexa594 FP, 6 h; P10636; 280,000 tested, 0.39% active; further: nearly all actives have a fitted effect of over 55% in size
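Heparin (20 uM) drove fibril formation of recombinant tau K18 P301L, 15 uM unlabeled with 0.24 uM Alexa 594 label, for 6 hr at 37 C in 100 mM sodium acetate pH 7. Fluorescence polarization (555/632 nm) read 1 hr after 30 uM ThT.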
Coupling enz = inhibits coupling enzyme system, counter-screen for aldolase hits | coupling enzyme system counterscreen, AmpLite Red fluorescence | activity change, negative = inhibition, % at 58.2 µM, hits read low | 290,000 tested, 0.67% active | AID 2472; in the data active means activity change below about -30%
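Compounds tested against the coupling enzymes alone at 57.5 uM final; readout was AmpLite Red fluorescence (525/598 nm) after 20 min at RT.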
A number is an active result; – = inactive; ? = inconclusive; · = not tested or not shown; ! = not confirmed by another sample; [ ] = remark or other dose. Unless noted, the call rests on the fitted dose curve; in most records, active means well fitted curve in the direction sought with a large enough effect; inconclusive means small, poorly fitted or top-dose-only effect, or another doubt; inactive means no such curve, though single readings can be large; an effect the other way counts as inactive or inconclusive.

SMILES | Tau ThT inhib | G9a inh | Tau fluor counter | Sfp inh | Tau fibril FP | Coupling enz
Cc1cc(C)c2c(N)c(C(=O)N3CCCCCC3)sc2n1 | – | ? | – | 35µM | – | –
CC(=O)OCC1(C)CN(c2ccccc2)NC1=O (centres undefined) | ? | 14µM | – | – | ? | –
Cc1ccc(-n2cc(C(C)(C)C)[nH]c2=S)cc1 | – | –[2.33 µM] | – | – | – | –
CC1(C)Oc2ccc3ccc(=O)oc3c2/C(=C/Nc2cccc(O)c2)C1=O | ? | 45µM | ? | – | – | –
C=CCSc1nc2ccccc2n1C(=O)/C=C/c1ccc(OC)c(OC)c1 | 14.1µM | · | – | 28.2µM | ? | –
O=C(NCC1CC1)c1ccc(Nc2nc3ccc(Br)cc3[nH]2)cc1 | ? | ? | 13µM[quencher] | 32µM | ? | –
O=C(NC1CCCCC1)Oc1cc2oc(=O)sc2cc1Br | · | 40µM | · | 16µM | · | –
Cc1cc(C)c2nc3sc(C(=O)N4CCOCC4)c(N)c3cc2c1 | ? | ? | ? | ? | – | –
Cc1cc(C)n(-c2cccc(C(=O)O)c2)n1 | – | ? | – | – | – | –
O=C(O)CN1C(=O)SC(Nc2ccccc2)C1=O (centres undefined) | – | ? | – | – | – | –
COc1ccc2[nH]c3c(N4CCC(O)(c5cccc(C(F)(F)F)c5)CC4)ncnc3c2c1 | ? | – | 16µM[quencher] | – | – | –
Nc1ccc(Nc2ccc([N+](=O)[O-])cc2[N+](=O)[O-])cc1 | ? | 45µM | ? | – | – | –
O=C(Cn1cc(SCc2cccc(F)c2)c2ccccc21)N1CCCC1 | ? | – | – | · | – | ·
CCOc1ccc(C(=O)c2ccncc2)cc1 | – | –[12.7 µM] | – | – | – | –
O=C(c1ccc([N+](=O)[O-])cc1)n1nc(-c2ccccc2)nc1NCc1ccccc1 | – | · | – | – | – | –
Cc1ccc(S(=O)(=O)/N=C2\C=C(Nc3cccc(C(=O)O)c3)C(=O)c3ccccc32)c(C)c1 | · | 2.82µM | · | – | · | -42.6
COc1ccccc1CN(Cc1cccnc1)S(=O)(=O)c1ccc(-n2cnnn2)c(OC)c1 | · | – | · | – | · | –
O=C1OC(C(=O)Nc2ccccc2)Cc2ccccc21 (centres undefined) | – | – | – | – | – | –
CS(=O)(=O)N1CCC2(CC1)CN(Cc1ccc(C#N)cc1)C2 | · | –[12.7 µM] | · | – | · | –
Cc1cccc(Nc2n[nH]c(=S)s2)c1C | ? | ? | – | 20µM | – | –
CCOc1cccc(/C(O)=C2/C(=O)C(=O)N(Cc3ccco3)C2c2ccncc2)c1 (centres undefined) | – | 44.7µM | – | – | – | –
CCSc1nnc(NC(=O)/C=C/c2ccco2)s1 | – | – | – | – | – | –
CCOC(=O)C1CCCN(CCC(=O)Nc2ccccc2)C1 (centres undefined) | – | ? | – | – | – | –
CCC12CN3CC(CC)(CN(C1)C3c1c(O)ccc3ccccc13)C2=O (centres undefined) | ? | ? | – | – | – | -36
O=[N+]([O-])c1ccc(SCCc2ccccn2)cc1 | · | 12.6µM | – | ? | – | –
SMILES | Tau ThT inhib | G9a inh | Tau fluor counter | Sfp inh | Tau fibril FP | Coupling enz
CN(CCCC(=O)NCCc1ccccc1)S(=O)(=O)c1ccc([N+](=O)[O-])cc1 | · | – | · | – | · | –
CC(C)C(NC(=O)c1ccco1)C(=O)NC1CCCCCC1 (centres undefined) | · | 79µM | · | – | · | ·
Cc1ccc(NC(=O)COC(=O)c2nn(C)cc2Cl)cc1 | · | – | · | – | · | –
O=C(CCNc1ccc(Br)cc1)c1cccc([N+](=O)[O-])c1 | ? | 3.2µM | 28µM[quencher] | – | ? | –
Cc1ccc(-c2cc3ncc(C(=O)c4cc(Cl)c(C)cc4O)cn3n2)cc1 | – | – | – | · | ? | ·
O=C(/C=C/c1ccc(Cl)cc1)NC(=S)Nc1ccc(N2CCOCC2)c(Cl)c1 | ? | 22.4µM | – | ? | – | –
CCC(=O)NC(c1cccs1)c1cc(Br)c2cccnc2c1O (centres undefined) | · | –[12.7 µM] | · | · | · | ·
O=C(NCCCO)/C(=C\c1ccco1)NC(=O)c1ccc(Br)o1 | ? | 28.2µM | – | – | – | –
Fc1ccccc1/C=C1\CCCC2=C1NC(=S)NC2c1ccccc1F (centres undefined) | – | 35µM | – | 28µM | – | –
